In the supplement of paper PMC10849652:
Of roughly 8,800 targets only a part is listed; those with a hit were picked by preference. About 0.5% of all pairs of compound and target were hits.

Experiments:
Experiment in all cases: log2 fold change, soluble protein after heating vs DMSO (PISA); higher = thermal stabilisation; K562 lysate, 10 uM; active = over 0.2 and 3.5 SD of the protein, either way, in both replicates (recomputed)
[1] = compound: C1=CC=C(C=C1)[C@H](COC2=CC3=C(C=C2)NC(=O)N3)NC(=O)C4=CC=CN(C4=O)CC5=CC(=C(C=C5)F)F
Procedure, shortened: (§1)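 K562 pellets were dounce-homogenised in PBS pH 7.4 containing 1 mM MgCl2, and the crude extract, at 1 mg/mL protein, was exposed to 10 μM compound for 30 min. Aliquots were heated for 3 min across 48°C-58°C, pooled, brought to 0.5% NP-40 at 4°C and spun at 21,000xg for 90 min, with the supernatant taken as soluble protein. TMTpro 16plex LC-MS/MS with equalised channel sums quantified that protein. Values are log-two fold changes in thermal stability relative to solvent controls, taken from duplicates.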

[2] = compound: CC1=C(SC2=C1C(=N[C@H](C3=NN=C(N32)C)CC(=O)N)C4=CC=C(C=C4)Cl)C
Procedure, shortened: as §1

[3] = compound: CC1=C2C(=CC=C1)N=C(N(C2=O)C3=CC=CC=C3C)CN4C=NC5=C(N=CN=C54)N
Procedure, shortened: as §1

[4] = compound: Cc1sc2c(c1C)C(c1ccc(Cl)cc1)=N[C@@H](CC(=O)OC(C)(C)C)c1nnc(C)n1-2
Procedure, shortened: as §1

[5] = compound: c1ccc([C@@H]2C[C@H]2NC2CCNCC2)cc1
Procedure, shortened: as §1

Measured: log2 fold change

NSL1 (UniProt Q96IY1)
Sequence of UniProt Q96IY1 (Q96IY1 whole entry, looked up): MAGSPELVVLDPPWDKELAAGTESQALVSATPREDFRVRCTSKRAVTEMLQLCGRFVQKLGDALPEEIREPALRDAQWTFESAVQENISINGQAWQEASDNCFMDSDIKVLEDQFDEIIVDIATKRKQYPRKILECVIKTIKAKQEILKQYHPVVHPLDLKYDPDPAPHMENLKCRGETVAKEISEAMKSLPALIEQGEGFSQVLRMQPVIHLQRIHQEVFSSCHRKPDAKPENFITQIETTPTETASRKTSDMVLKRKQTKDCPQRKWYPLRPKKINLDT
inactive: [1] 0.028 | [2] 0.012 | [3] -0.001 | [4] 0.053 | [5] -0.014

MYO9A isoform 4 (UniProt B2RTY4)
inactive: [1] -0.124 | [2] -0.047 | [3] 0.094 | [4] -0.027 | [5] -0.02

NOB1 (UniProt Q9ULX3)
inactive: [1] 0.004 | [2] -0.051 | [3] 0.038 | [4] -0.021 | [5] 0.13

MYOM1 (UniProt P52179)
inactive: [1] -0.012 | [2] 0.088 | [3] -0.111 | [4] -0.135 | [5] -0.079

MSH3 (UniProt P20585)
inactive: [1] 0.018 | [2] 0.014 | [3] 0.039 | [4] -0.008 | [5] 0.04

NCAPG (UniProt Q9BPX3)
inactive: [1] -0.031 | [2] 0.013 | [3] -0.007 | [4] 0.013 | [5] 0.03

PAFAH1B3 (UniProt Q15102)
Sequence of UniProt Q15102 (Q15102 whole entry, looked up): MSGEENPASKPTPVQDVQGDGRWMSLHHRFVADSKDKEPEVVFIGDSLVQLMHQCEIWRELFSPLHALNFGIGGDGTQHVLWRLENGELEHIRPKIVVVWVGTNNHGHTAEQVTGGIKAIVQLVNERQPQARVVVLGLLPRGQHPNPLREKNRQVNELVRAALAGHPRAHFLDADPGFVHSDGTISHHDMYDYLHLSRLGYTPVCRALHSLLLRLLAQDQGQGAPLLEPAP
inactive: [1] 0 | [2] 0.042 | [3] 0.045 | [4] 0.047 | [5] 0.014

NUP93 (UniProt Q8N1F7)
Sequence of UniProt Q8N1F7 (Q8N1F7 whole entry, looked up): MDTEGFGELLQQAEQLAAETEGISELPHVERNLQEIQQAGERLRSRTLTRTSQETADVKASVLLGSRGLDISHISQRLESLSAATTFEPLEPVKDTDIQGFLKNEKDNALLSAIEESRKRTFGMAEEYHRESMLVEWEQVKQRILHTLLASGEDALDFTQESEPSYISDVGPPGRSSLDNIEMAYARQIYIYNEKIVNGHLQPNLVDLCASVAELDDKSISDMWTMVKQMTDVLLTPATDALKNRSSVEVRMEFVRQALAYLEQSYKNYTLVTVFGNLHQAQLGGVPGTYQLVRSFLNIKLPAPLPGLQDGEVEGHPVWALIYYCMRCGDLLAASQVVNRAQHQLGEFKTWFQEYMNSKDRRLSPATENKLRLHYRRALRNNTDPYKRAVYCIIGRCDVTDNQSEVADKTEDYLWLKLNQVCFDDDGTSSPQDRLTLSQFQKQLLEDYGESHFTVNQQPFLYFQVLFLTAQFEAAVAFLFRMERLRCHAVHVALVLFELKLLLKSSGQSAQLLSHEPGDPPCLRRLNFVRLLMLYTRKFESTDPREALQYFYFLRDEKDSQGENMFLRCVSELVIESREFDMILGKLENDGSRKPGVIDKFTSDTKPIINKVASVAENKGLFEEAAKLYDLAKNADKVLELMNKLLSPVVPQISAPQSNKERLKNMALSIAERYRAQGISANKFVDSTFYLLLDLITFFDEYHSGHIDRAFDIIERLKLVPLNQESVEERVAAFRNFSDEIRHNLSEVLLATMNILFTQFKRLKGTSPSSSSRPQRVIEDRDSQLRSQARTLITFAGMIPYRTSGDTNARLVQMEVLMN
inactive: [1] -0.054 | [2] -0.017 | [3] -0.006 | [4] 0.007 | [5] 0.031

NPTN (UniProt Q9Y639)
Sequence of UniProt Q9Y639 (Q9Y639 whole entry, looked up): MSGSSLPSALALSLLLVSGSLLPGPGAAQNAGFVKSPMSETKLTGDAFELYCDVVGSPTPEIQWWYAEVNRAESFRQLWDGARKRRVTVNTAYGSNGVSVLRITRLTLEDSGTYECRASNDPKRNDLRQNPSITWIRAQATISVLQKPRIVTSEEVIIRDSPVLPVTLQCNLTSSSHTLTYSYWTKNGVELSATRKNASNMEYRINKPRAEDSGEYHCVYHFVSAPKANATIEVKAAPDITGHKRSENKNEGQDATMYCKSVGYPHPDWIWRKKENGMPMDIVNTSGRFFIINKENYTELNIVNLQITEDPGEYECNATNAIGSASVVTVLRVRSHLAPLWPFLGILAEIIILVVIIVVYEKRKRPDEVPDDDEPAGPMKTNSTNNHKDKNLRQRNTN
inactive: [1] 0.026 | [2] -0.045 | [3] -0.038 | [4] -0.018 | [5] -0.006

NMT1 (UniProt P30419)
inactive: [1] 0.004 | [2] 0.002 | [3] -0.002 | [4] 0.011 | [5] 0.004

MRPL53 (UniProt Q96EL3)
inactive: [1] -0.056 | [2] -0.102 | [3] 0.079 | [4] -0.026 | [5] -0.093

MYD88 isoform 6 (UniProt Q99836)
inactive: [1] 0.019 | [2] -0.021 | [3] 0.026 | [4] -0.008 | [5] 0.013

MTMR6 (UniProt Q9Y217)
Sequence of UniProt Q9Y217 (Q9Y217 whole entry, looked up): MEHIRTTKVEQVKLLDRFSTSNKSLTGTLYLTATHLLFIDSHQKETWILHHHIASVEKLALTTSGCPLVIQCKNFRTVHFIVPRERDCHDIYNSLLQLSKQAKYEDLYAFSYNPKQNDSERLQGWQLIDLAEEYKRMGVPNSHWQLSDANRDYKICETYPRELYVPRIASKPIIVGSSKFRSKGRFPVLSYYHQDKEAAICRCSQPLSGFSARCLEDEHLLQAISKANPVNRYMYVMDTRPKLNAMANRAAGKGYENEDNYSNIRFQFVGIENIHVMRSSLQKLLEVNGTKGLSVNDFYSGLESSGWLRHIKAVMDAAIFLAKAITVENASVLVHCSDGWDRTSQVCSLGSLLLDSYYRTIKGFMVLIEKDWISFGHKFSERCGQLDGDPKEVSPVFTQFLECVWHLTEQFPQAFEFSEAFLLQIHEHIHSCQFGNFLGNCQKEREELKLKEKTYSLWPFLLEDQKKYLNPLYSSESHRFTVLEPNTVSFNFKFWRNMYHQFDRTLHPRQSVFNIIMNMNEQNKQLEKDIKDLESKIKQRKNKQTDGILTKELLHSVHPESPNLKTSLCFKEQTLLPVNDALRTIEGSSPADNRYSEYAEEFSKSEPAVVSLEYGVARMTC
inactive: [1] 0.015 | [2] 0.01 | [3] 0.006 | [4] -0.065 | [5] 0.062

NARF (UniProt Q9UHQ1)
Sequence of UniProt Q9UHQ1 (Q9UHQ1 whole entry, looked up): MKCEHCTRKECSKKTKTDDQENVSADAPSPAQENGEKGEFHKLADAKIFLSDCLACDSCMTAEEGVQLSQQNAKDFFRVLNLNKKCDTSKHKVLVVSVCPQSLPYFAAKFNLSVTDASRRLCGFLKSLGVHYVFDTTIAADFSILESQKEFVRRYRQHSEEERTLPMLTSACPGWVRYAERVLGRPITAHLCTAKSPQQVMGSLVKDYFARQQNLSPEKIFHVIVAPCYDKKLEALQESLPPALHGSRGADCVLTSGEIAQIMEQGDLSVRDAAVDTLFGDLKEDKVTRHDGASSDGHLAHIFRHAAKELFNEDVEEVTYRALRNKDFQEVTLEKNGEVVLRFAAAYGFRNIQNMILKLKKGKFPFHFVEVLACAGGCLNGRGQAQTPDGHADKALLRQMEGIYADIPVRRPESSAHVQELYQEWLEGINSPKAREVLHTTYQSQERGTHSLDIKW
inactive: [1] -0.023 | [2] -0.005 | [3] 0.017 | [4] -0.019 | [5] 0

NLRP2 (UniProt Q9NX02)
inactive: [1] -0.01 | [2] -0.027 | [3] -0.015 | [4] 0.03 | [5] 0.093

NFATC2IP (UniProt Q8NCF5)
inactive: [1] 0.012 | [2] -0.01 | [3] 0.009 | [4] 0.138 | [5] 0.049

NSA2 (UniProt O95478)
inactive: [1] 0.111 | [2] -0.135 | [3] -0.018 | [4] -0.042 | [5] 0.122

MTHFD1L (UniProt B7ZM99)
inactive: [1] -0.039 | [2] 0.025 | [3] 0.06 | [4] 0.025 | [5] 0.049

OPA1 isoform 2 (UniProt O60313)
inactive: [1] -0.048 | [2] 0.021 | [3] 0.038 | [4] 0.005 | [5] 0.084

OSGEP (UniProt Q9NPF4)
Sequence of UniProt Q9NPF4 (Q9NPF4 whole entry, looked up): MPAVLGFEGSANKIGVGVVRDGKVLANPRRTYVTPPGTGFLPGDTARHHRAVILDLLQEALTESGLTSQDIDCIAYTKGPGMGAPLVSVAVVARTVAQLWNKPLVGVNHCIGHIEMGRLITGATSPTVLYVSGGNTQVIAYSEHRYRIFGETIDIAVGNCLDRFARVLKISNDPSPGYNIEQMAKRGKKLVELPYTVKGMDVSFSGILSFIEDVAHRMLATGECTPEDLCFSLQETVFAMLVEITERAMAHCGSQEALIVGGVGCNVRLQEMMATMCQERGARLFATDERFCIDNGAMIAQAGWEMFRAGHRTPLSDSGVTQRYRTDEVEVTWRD
inactive: [1] -0.007 | [2] 0.031 | [3] 0.036 | [4] 0.063 | [5] 0.011

PANK4 (UniProt Q9NVE7)
Sequence of UniProt Q9NVE7 (Q9NVE7 whole entry, looked up): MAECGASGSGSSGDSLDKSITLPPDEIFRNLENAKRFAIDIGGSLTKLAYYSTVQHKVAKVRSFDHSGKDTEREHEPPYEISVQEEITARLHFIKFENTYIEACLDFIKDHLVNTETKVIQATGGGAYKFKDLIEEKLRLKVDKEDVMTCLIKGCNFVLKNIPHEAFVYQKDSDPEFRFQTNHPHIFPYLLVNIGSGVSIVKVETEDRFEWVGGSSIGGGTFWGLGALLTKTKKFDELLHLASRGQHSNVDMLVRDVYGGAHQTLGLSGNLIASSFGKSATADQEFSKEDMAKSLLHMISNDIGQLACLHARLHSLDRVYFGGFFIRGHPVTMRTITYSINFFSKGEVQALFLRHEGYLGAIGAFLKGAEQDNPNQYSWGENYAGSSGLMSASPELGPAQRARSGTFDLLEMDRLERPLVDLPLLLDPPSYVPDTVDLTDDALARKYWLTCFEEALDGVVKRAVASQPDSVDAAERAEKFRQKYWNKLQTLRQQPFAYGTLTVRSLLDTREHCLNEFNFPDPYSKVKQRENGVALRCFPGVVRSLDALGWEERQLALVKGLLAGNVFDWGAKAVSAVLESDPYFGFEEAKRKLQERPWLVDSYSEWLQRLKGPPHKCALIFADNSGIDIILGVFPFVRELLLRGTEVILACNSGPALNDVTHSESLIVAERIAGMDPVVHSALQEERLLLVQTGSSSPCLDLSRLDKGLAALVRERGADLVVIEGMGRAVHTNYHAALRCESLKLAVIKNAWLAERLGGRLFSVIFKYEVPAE
inactive: [1] -0.009 | [2] -0.025 | [3] 0.026 | [4] 0.003 | [5] -0.013

MYO1C (UniProt O00159)
inactive: [1] -0.025 | [2] -0.038 | [3] -0.051 | [4] -0.025 | [5] 0.033

NEK9 (UniProt Q8TD19)
Sequence of UniProt Q8TD19 (Q8TD19 whole entry, looked up): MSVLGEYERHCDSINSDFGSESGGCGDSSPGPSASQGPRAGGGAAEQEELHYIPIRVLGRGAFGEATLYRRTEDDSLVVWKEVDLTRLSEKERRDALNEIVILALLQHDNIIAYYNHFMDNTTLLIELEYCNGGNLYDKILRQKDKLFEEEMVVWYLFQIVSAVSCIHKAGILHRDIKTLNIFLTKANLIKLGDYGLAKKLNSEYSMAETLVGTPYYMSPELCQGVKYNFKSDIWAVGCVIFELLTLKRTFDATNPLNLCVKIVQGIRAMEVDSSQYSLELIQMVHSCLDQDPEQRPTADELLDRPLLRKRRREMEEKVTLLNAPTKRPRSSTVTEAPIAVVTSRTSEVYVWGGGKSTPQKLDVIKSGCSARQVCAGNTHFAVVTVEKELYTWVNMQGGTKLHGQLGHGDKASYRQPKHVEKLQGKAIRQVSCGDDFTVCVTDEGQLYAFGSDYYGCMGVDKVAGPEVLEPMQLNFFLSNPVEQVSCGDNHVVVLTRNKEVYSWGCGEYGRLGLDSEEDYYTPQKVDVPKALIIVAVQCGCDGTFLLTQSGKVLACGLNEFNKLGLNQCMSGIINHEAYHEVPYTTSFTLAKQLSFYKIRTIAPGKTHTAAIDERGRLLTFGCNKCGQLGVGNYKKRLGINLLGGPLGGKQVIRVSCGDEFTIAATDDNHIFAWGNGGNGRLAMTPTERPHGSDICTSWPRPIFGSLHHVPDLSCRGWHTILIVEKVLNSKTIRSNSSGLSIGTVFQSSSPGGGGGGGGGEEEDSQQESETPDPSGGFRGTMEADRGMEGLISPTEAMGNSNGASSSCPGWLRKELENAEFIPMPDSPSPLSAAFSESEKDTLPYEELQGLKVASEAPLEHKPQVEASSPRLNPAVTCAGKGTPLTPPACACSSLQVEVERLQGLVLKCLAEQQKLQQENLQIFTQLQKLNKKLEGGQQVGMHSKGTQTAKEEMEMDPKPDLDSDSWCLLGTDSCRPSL
inactive: [1] -0.002 | [2] 0.002 | [3] -0.033 | [4] 0.017 | [5] -0.032

PARP14 (UniProt Q460N5)
inactive: [1] 0.021 | [2] -0.003 | [3] 0.063 | [4] -0.028 | [5] -0.045
